Results filed as inconclusive are left out. Activity calls are given as the source filed them. Calls follow the shape of the full dose curve.
Legend:
[1] = target: Acetylcholinesterase (Homo sapiens) (UniProt P22303); assay: Acetylcholinesterase (AChE) small molecule antagonists: colormetric cell-based qHTS assay (AID 1347395); also: nearly all actives have a fitted effect of over 30% in size
Method in brief: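 Colorimetric readout: DTNB quantifies thiocholine from acetylthiocholine hydrolysed by endogenous AChE of SH-SY5Y cells (2,000/well, plated overnight). Compound pretreatment 30 min, substrate incubation 90 min, both 37 C.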

[2] = target: Acetylcholinesterase (Homo sapiens) (UniProt P22303); assay: Acetylcholinesterase (AChE) small molecule antagonists: enzyme-based qHTS assay (AID 1347397); conditions: Potency: AChE enzyme activity inhibition; outcome: AChE enzyme activity inhibition; also: nearly all actives have a fitted effect of over 55% in size
Method in brief: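 Colorimetric DTNB read-out of thiocholine released from acetylthiocholine by recombinant human AChE (50 mU/mL as dispensed). Compounds were preincubated 30 min at RT before substrate/DTNB addition, with a 10 min RT reaction.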

[3] = target: Acetylcholinesterase (Homo sapiens) (UniProt P22303); assay: Acetylcholinesterase (AChE) small molecule antagonists: fluorescence cell-based qHTS assay (AID 1347398); conditions: Potency: AChE activity; outcome: AChE activity; also: nearly all actives have a fitted effect of over 50% in size
Method in brief: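 SH-SY5Y, 2,000 cells/well, attached overnight; cmpd 30 min 37 C; acetylthiocholine/Thiolite Green cocktail 40 min RT; fluorescence Ex/Em 490/520 nm.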

[4] = target: Acetylcholinesterase (Homo sapiens) (UniProt P22303); assay: Acetylcholinesterase (AChE) small molecule antagonists: enzyme-based qHTS assay with human liver microsomes (AID 1347399); conditions: Potency: qHTS inhibition; outcome: qHTS inhibition; also: nearly all actives have a fitted effect of over 60% in size
Method in brief: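 Recombinant human AChE (50 mU/mL in the enzyme mix) and human liver microsomes (0.25 mg/mL final) were preincubated with compound and NADPH (0.25 mg/mL final) for 30 min at 37 C. Acetylthiocholine/DTNB was then added; thiocholine was read colorimetrically after 10 min at room temperature.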

Measured: Potency

Chain of Acetylcholinesterase (Homo sapiens) (P22303 whole entry, looked up): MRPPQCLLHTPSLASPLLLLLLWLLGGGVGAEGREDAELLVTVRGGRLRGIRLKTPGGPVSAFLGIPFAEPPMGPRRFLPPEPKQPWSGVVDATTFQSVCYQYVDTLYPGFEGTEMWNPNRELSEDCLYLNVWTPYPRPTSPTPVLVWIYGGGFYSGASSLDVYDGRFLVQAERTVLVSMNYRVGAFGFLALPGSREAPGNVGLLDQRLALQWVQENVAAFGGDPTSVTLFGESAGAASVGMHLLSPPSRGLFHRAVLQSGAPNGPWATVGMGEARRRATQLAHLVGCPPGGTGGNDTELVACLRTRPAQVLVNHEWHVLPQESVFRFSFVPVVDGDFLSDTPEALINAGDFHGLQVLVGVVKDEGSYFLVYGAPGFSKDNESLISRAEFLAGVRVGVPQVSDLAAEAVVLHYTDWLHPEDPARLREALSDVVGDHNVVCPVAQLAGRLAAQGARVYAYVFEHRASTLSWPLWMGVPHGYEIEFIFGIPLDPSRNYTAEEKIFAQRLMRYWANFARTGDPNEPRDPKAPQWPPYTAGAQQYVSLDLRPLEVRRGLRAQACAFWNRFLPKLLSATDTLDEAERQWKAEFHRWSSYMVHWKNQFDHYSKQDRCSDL

C=C1CC[C@H]2C[C@@H]1C2(C)C
inactive: all assays above

CC(=N\O)/C(C)=N/O
inactive: all assays above

O=P(O)(O)Oc1ccccc1
inactive: all assays above

COc1cc(OC)cc(OC)c1
inactive: all assays above

OC1(c2ccc(Cl)cc2)CCNCC1
inactive: all assays above

C=C(C)C(=O)OCCC[Si](Cl)(Cl)Cl
inactive: all assays above

CN1CCC(=C2c3ccccc3Sc3ccccc32)CC1
inactive: all assays above

C=CC(C)(CCC=C(C)C)OC(=O)CC(C)C (centres undefined)
inactive: all assays above

CCN(CC)CCOC(=O)C1(c2ccccc2)CCCC1
inactive: all assays above

COc1ccc(-c2coc3cc(O)ccc3c2=O)cc1
inactive: all assays above

CCCCCCCCCCCC(C)=O
inactive: all assays above

O=S(=O)(O)c1cc(I)c(O)c2ncccc12
inactive: all assays above

CCCC(=O)OC/C=C(\C)CCC=C(C)C
inactive: all assays above

CC(C)CCOCc1ccccc1
inactive: all assays above

CCCCN1CCCC1C(=O)Nc1c(C)cc(C)cc1C (centres undefined)
inactive: all assays above

CC(=O)NC(=O)c1ccccc1O
inactive: all assays above

Reference: PubChem BioAssay (Tox21)
